Results as given in PubChem BioAssay.

What follows are molecules tested against 6-phosphogluconate dehydrogenase, decarboxylating (Homo sapiens) (UniProt P52209) (assay: 6PGD enzyme inhibitors, primary screen, biochemical, human, recombinant enzyme, NADPH absorbance (AID 1159550)). Settings: recombinant 6PGD, NADPH absorbance 341 nm; at 10 µM; active compounds read high;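 active = at least 20% inhibition of 6-phosphogluconate dehydrogenase activity; inactive = the rest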.
6-phosphogluconate dehydrogenase, decarboxylating (Homo sapiens), sequence (P52209 whole entry, looked up): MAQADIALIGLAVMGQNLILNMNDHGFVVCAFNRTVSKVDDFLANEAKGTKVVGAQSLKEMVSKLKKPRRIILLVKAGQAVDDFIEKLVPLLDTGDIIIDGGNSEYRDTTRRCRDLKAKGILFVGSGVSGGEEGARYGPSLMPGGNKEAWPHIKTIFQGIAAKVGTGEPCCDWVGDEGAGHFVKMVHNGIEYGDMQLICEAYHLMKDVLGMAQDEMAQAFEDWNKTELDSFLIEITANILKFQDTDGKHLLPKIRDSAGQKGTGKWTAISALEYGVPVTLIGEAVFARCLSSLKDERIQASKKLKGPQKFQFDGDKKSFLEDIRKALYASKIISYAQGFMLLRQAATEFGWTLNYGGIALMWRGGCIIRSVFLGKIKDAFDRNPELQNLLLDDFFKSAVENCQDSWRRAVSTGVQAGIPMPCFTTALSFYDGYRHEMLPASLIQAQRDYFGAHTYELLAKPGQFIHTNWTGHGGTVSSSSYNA

inhibition, inactive:
CC(=O)Oc1ccc(-c2cc(=O)c3c(OC(C)=O)cc(OC(C)=O)cc3o2)cc1 -7.11%
Oc1ccc2c(c1)OC(c1ccc(O)c(O)c1)C(O)C2 (stereo not given) 6.96%
CC(=O)OC1CCC2(C)C(CCC3(C)C2CC=C2C4CC(C)(C)CCC4(C)CCC23C)C1(C)C (stereo not given) 3.75%
COC(=O)C[C@H]1C(C)(C)[C@H](O)[C@@H]2CC3=C4CC(O)O[C@@H](c5ccoc5)[C@@]4(C)CCC3[C@]1(C)C2=O (stereo not given in full) -7.8%
Cc1occc(=O)c1/C=C/O 0.162%
CC(=O)Oc1cc2c(c(C)c1OC(C)=O)CC=C1[C@@]2(C)CC[C@@]2(C)[C@@H]3C[C@](C)(C(=O)O)CC[C@]3(C)CC[C@]12C 0.972%
CC[C@@H](/C=C/[C@@H](C)[C@H]1CC[C@H]2[C@@H]3CC=C4C[C@@H](O)CC[C@]4(C)[C@H]3CC[C@]12C)C(C)C 15.3%
CC(=O)OC1CC[C@@]2(C)C(CC[C@H]3[C@@H]4CC=C(C(C)=O)[C@@]4(C)C(=O)C[C@@H]32)C1 (stereo not given in full) 4.79%
COc1cc(O)c2c(=O)c(-c3ccccc3)coc2c1 -1.53%
C=CCCCCCCCCCCC[C@@H](O)C[C@@H](O)CO -7.76%
CC(=O)O[C@H]1CC[C@]2(C)C(C[C@H](OC(C)=O)[C@]3(C)C4=CC(=O)O[C@H](c5ccoc5)[C@@]4(C)CCC23)C1(C)C (stereo not given in full) -15.5%
NC(=O)c1cc[n+](CC2=C(C(=O)O)N3C(=O)[C@H](NC(=O)C(c4ccccc4)S(=O)(=O)[O-])[C@@H]3SC2)cc1 (stereo not given in full) -12%
COC(=O)C[C@H]1C(C)(C)C(=O)[C@@H]2CC3=C4CC(OC)O[C@@H](c5ccoc5)[C@]4(C)CCC3[C@@]1(C)C2=O (stereo not given in full) -2.67%
Nc1nc2c(ncn2[C@H]2C[C@H](O)[C@@H](CO)O2)c(=O)[nH]1 -9.26%
Cn1nnnc1SCC1=C(C(=O)O)N2C(=O)[C@@H](NC(=O)[C@@H](O)c3ccccc3)[C@H]2SC1 0.99%
COc1ccc2c(c1)CC[C@@H]1[C@@H]2CC[C@]2(C)[C@@H](O)[C@H](O)C[C@@H]12 5.45%
CC(=O)O[C@H]1CC[C@]2(C)C(C[C@@H](OC(C)=O)[C@]3(C)C4=CC(=O)OC(c5ccoc5)[C@@]4(C)CCC23)C1(C)C (stereo not given in full) 5.97%
CC(=O)Oc1ccc(/C=C2\N=C(c3ccccc3)OC2=O)cc1 0.187%
COc1ccc(C(C)C(=O)c2ccc(O)cc2O)cc1 (stereo not given) 10.6%
COc1ccccc1/C=C/C(=O)O 11.5%
CC(C)c1c(O)ccc2c1CCC1[C@@](C)(C(=O)O)CCC[C@]21C (stereo not given in full) 17.5%
C=C1C(C2(C)C(OC(C)=O)CC(=O)OC(C)(COC(C)=O)C2CC(=O)OC)C(OC=O)C(OC(=O)C(O)C(C)CC)C2(C)C(c3ccoc3)CC(=O)C12O (stereo not given) 7.27%
COc1ccc(-c2c(OC)c3c(OC)c4c(cc3oc2=O)OC(C)(C)C=C4)cc1 5.26%
CCCc1occc(=O)c1/C=C/O -1.45%
CC(C)C1COc2cc3oc(=O)ccc3cc2O1 (stereo not given) 3.83%
